The values below come from PubChem BioAssay (NCATS).

The nature of assay [1]: Cell Viability - LYMP2-025 (AID 976).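 Further: series mostly up to about 92 µM; plate controls were DMSO only for no effect and tetraoctylammonium bromide control for full effect.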 In short, it runs like this:
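Acute cytotoxicity is scored as a concentration-dependent fall in intracellular ATP, measured by luciferase luminescence, in human lymphoblastoid LYMP2-025 cells exposed to compound for 24 hours at 37 C. AC50 values come from standard Hill fits.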

Assay [2] in a line: Cell Viability - LYMP2-002 (AID 977).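 Further: series mostly up to about 92 µM; compound exposure lasted 24 h at 37 °C; plate controls were DMSO only for no effect and 92 µM tetraoctylammonium bromide for full effect.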 An outline of the steps: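 Human lymphoblastoid cells (2500/well) in complete medium were preincubated 5 hr at 37 C, then exposed to compounds for 24 hr at 37 C. Intracellular ATP was read by CellTiter-Glo luminescence; AC50 came from Hill-equation concentration-response fits.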
Assay [3] is described as follows: Cell Viability - LYMP2-006 (AID 978). Further: series mostly up to about 92 µM; on the % scale 0 is the no-effect control and ±100 the full control effect; nearly all actives have a fitted effect of over 60% in size. In short, it runs like this:
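Concentration-dependent loss of intracellular ATP in a human lymphoblastoid line after 24 hr treatment at 37 C was measured by CellTiter-Glo luminescence, with AC50 values obtained from standard Hill-equation modelling.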

The nature of assay [4]: Cell Viability - LYMP2-007 (AID 979).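 Further: cells exposed to compound for 24 h before reading; 0% = DMSO only and the negative end = 92 µM tetraoctylammonium bromide; nearly all actives have a fitted effect of over 60% in size.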 An outline of the steps: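 Cells are seeded at 2500 per well and rested 5 hr. Compounds are then added over a concentration series for 24 hr at 37 C. CellTiter-Glo is added for 30 min at room temperature before luminescence reading.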
Assay [5] in a line: Cell Viability - LYMP2-010 (AID 981). Further: on the % scale 0 is the no-effect control and ±100 the full control effect; nearly all actives have a fitted effect of over 55% in size. In short, it runs like this:
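Steps: seed 2500 LYMP2-010 cells per well; incubate 5 hr at 37 C; add compound; incubate 24 hr at 37 C; add CellTiter-Glo, wait 30 min at room temperature; read luminescence. Concentration-response fitted to Hill equation for AC50.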

Assay [6] in a line: Cell Viability - LYMP2-024 (AID 988).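 Further: plate controls were DMSO only for no effect and 92 µM tetraoctylammonium bromide for full effect; nearly all actives have a fitted effect of over 60% in size.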 An outline of the steps: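 qHTS cytotoxicity, human lymphoblastoid line, complete medium; 24 h cpd treatment, 37 C; CellTiter-Glo ATP luminescence readout; tetraoctylammonium bromide positive control; AC50 via Hill fit.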
Assay [7] in a line: Cell Viability - LYMP2-026 (AID 989). Further: on the % scale 0 is the no-effect control and ±100 the full control effect; nearly all actives have a fitted effect of over 50% in size. In short, it runs like this:
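Cells are seeded at 2500 per well and held 5 hr at 37 C. Compounds are added in concentration series for 24 hr, then CellTiter-Glo reagent is applied and luminescence read.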

A short description of assay [8]: Cell Viability - LYMP1-002 - Assay at 24 hr (AID 993). Further: on the % scale 0 is the no-effect control and ±100 the full control effect. An outline of the steps: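 Acute toxicity is measured as concentration-dependent loss of cellular ATP in a human lymphoblastoid line (Coriell LYMP1-002) after 24 h treatment in complete medium. ATP is quantified by luciferase luminescence and AC50 derived by Hill modelling.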
Assay [9] is described as follows: Cell Viability - LYMP1-002 - Assay at 40 hr (AID 994).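 Further: 0% = DMSO only and full inhibition = 92 µM tetraoctylammonium bromide; nearly all actives have a fitted effect of over 60% in size.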 In short, it runs like this:
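Cells are plated at 2500 per well and rested 5 hr at 37 C. Compounds are added and incubated 40 hr at 37 C. CellTiter-Glo reagent is added for 30 min at room temperature before luminescence is read.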

Assay [10] can be described thus: qHTS Assay for Identification of Small Molecule Inducers of Hypoxia Response (AID 2120; active means well fitted curve in the direction sought with a large enough effect in the signal ratio, with a control signal flat, not every such curve was filed as active; the % refers to the signal ratio; further: 0% is about no effect). In short, it runs like this:
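Cell-based qHTS for reporter induction: hypoxia response element controlled beta-lactamase in ME-180 cells. Compounds incubated 17 h at 37 degrees C; activity from blue/green (460/530 nm) ratio, inducers ranked by AC50.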
A general note: qHTS replaces the single test concentration by a dilution series.

In assay [11] the target is Estrogen receptor (Homo sapiens) (UniProt P03372). The assay can be described thus: qHTS assay for small molecule antagonists of estrogen receptor alpha signaling (AID 588513; active means well fitted curve in the direction sought with a large enough effect in the signal ratio, with a control signal flat, not every such curve was filed as active; the % refers to the signal ratio; further: on the % scale 0 is the no-effect control and ±100 the full control effect). In short, it runs like this:
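Cells were plated at 5000/well and incubated 4 h at 37 C. Compounds were added as 1:2 dilution series, duplicates. 17-beta-estradiol (0.5nM final) was added for 18 h before CCF4 detection.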

Assay [12] shares this target. Put plainly: qHTS assay for small molecule agonists of estrogen receptor alpha signaling (AID 588514; calls by dose curve;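 further: 0% = vehicle only and 100% = reference agonist; nearly all actives have a fitted effect of over 70% in size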). An outline of the steps: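 Efficacy is expressed against 20 nM 17-beta-estradiol (100%) and DMSO basal (0%); EC50 from Hill equation. Assay: beta-lactamase reporter in ER-alpha-UAS-bla HEK 293 cells, 18 h compound incubation, CCF4 detection.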
The target of assay [13] is Bile acid receptor (Homo sapiens) (UniProt Q96RI1). The assay can be described thus: qHTS assay for small molecule antagonists of farnesoid X receptor signaling (AID 588526; calls by dose curve; further: on the % scale 0 is the no-effect control and ±100 the full control effect). An outline of the steps: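 Beta-lactamase reporter antagonist mode: HEK293T FXR-UAS-bla cells, titrated compound, CDCA stimulation, 16 h 37 C, CCF4 dye 2 h RT. Data normalized to CDCA 50 uM and DMSO; Hill-fit IC50.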
Chain of Bile acid receptor (Homo sapiens) (Q96RI1 whole entry, looked up): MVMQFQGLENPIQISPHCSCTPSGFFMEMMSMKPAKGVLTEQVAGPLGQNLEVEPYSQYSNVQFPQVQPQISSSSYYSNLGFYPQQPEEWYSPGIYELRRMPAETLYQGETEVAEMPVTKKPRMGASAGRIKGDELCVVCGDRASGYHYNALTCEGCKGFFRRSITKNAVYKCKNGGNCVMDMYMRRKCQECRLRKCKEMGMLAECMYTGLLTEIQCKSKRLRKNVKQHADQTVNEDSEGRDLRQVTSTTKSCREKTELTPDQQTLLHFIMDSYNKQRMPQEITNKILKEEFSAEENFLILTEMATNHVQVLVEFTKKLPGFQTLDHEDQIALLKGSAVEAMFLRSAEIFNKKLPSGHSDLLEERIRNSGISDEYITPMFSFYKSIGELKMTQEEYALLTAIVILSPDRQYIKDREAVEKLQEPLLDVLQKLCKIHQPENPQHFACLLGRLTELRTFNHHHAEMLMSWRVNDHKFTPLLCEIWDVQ

For assay [14] the target is unchanged. Put plainly: qHTS assay for small molecule agonists of farnesoid X receptor signaling (AID 588527; calls by dose curve;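 further: series mostly up to about 77 µM; 0% = vehicle basal and 100% = reference agonist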). The following applies: HEK293T FXR-UAS-bla, beta-lactamase ratio, 16 h; activation: stronger effect = higher value. In short, it runs like this:
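FXR-UAS-bla HEK293T cells (10% dialyzed FBS) preincubated 5-7 h at 37 C, then compounds at up to 92 uM for 16 h at 37 C. CCF4 beta-lactamase read-out after 2 h RT. Normalized to chenodeoxycholic acid (100 uM) and DMSO; Hill fit gave EC50 and efficacy.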

Assay [15] deals with Glucocorticoid receptor (Homo sapiens) (UniProt P04150). The assay can be described thus: qHTS assay for small molecule agonists of glucocorticoid receptor signaling (AID 588532; active means well fitted curve in the direction sought with a large enough effect in the signal ratio, with a control signal flat; the % refers to the signal ratio;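 further: 100% = dexamethasone at 0.1 µM and 0% = DMSO only wells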). The settings on record: HeLa MMTV-bla, beta-lactamase ratio, agonist, 18 h; stronger effect = higher value; percent of dexamethasone control, DMSO zero. In short, it runs like this:
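Agonist-mode qHTS: GRE-driven beta-lactamase in HeLa cells exposed 18 h to titrated compounds (up to 92 uM), then CCF4 ratio read after 2 h at RT; Hill-fitted EC50, efficacy relative to 0.1 uM dexamethasone.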

For assay [16] the target is unchanged. The assay can be described thus: qHTS assay for small molecule antagonists of glucocorticoid receptor signaling (AID 588533; active means well fitted inhibition curve with a large enough effect in the signal ratio, with a control signal flat, not every such curve was filed as active; the % refers to the signal ratio;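 further: cells stimulated with 2 nM dexamethasone as agonist; on the % scale 0 is the no-effect control and ±100 the full control effect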). An outline of the steps: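 Antagonist-mode qHTS: compound titrations added to GRE-bla HeLa cells, then dexamethasone 2 nM final; 18 h, 37 C. CCF4 FRET fluorescence normalized to dexamethasone and DMSO; IC50 from Hill fit.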
Assay [17] addresses Peroxisome proliferator-activated receptor gamma (Homo sapiens) (UniProt P37231). Put plainly: qHTS assay for small molecule antagonists of peroxisome proliferator-activated receptor gamma signaling (AID 588537; active means well fitted inhibition curve with a large enough effect in the signal ratio, with a control signal flat, not every such curve was filed as active; the % refers to the signal ratio;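 further: reporter cells co-stimulated with 50 nM rosiglitazone agonist during compound treatment; % of control where 0% means no effect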). An outline of the steps: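 Antagonist-mode β-lactamase reporter screen run as a titration series. HEK293 PPARγ-UAS-bla cells are stimulated with rosiglitazone (50 nM final) for 16 h, then CCF4 is read at 460/530 nm. Data are scaled between DMSO and rosiglitazone and fitted to the Hill equation.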

The nature of assay [18]: qHTS assay for small molecule agonists of retinoid X receptor alpha signaling (AID 588544; calls by dose curve;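 on activation: 0% = DMSO basal wells and 100% = reference agonist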). The settings on record: HEK293T RXRa-UAS-bla, beta-lactamase reporter, 18 h; 530 nm emission.
For assay [19], the target named is Retinoic acid receptor RXR-alpha (Homo sapiens) (UniProt P19793). The assay is described as above.
Chain of Retinoic acid receptor RXR-alpha (Homo sapiens) (P19793 whole entry, looked up): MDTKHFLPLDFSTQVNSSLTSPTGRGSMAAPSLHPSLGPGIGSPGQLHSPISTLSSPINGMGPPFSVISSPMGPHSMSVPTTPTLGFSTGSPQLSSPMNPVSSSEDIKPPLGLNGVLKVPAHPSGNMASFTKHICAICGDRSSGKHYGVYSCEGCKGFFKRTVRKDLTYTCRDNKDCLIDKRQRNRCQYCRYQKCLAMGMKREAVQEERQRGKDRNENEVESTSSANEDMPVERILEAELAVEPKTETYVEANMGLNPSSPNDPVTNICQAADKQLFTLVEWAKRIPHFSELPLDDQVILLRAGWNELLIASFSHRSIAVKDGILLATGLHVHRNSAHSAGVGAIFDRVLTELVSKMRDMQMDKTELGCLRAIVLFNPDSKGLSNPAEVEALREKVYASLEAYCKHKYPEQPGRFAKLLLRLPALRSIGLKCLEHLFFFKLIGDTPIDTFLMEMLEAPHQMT
The target in assay [20] is Thyroid hormone receptor beta (Homo sapiens) (UniProt P10828). Put plainly: qHTS assay for small molecule agonists of thyroid hormone receptor beta signaling (AID 588545; calls by dose curve;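 further: 0% = DMSO only and 100% = 10 nM T3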). In short, it runs like this:
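Compounds were tested as agonists in TR-UAS-bla-GripTite HEK 293 cells. After 18 hrs at 37 C, CCF4 substrate was added and fluorescence read after 2 hrs at room temperature.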

Assay [21] is described as follows: qHTS assay for small molecule antagonists of retinoid X receptor alpha signaling (AID 588546). The settings on record: HEK293T RXRa-UAS-bla, beta-lactamase ratio, antagonist mode; measured here: W530 green channel, cytotoxicity proxy. An outline of the steps: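 Beta-lactamase reporter inhibition, read as CCF4 fluorescence ratio (ex 405, em 460/530 nm) after 2 h at RT. HEK293T UAS-bla cells, 2500/well, were stimulated with 9-cis-RA at 500 or 100 nM final alongside test compound for 18 h at 37 C.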

Molecules are shown by their SMILES. Results filed as inconclusive are left out. Activity calls are given as the source filed them. Unless noted, the call rests on the fitted dose curve; in most records, active means well fitted cell-killing curve with a large enough effect; inconclusive means small, poorly fitted or top-dose-only effect; inactive means flat fitted curve, though single readings scatter.

Chain of Estrogen receptor (Homo sapiens) (P03372 whole entry, looked up): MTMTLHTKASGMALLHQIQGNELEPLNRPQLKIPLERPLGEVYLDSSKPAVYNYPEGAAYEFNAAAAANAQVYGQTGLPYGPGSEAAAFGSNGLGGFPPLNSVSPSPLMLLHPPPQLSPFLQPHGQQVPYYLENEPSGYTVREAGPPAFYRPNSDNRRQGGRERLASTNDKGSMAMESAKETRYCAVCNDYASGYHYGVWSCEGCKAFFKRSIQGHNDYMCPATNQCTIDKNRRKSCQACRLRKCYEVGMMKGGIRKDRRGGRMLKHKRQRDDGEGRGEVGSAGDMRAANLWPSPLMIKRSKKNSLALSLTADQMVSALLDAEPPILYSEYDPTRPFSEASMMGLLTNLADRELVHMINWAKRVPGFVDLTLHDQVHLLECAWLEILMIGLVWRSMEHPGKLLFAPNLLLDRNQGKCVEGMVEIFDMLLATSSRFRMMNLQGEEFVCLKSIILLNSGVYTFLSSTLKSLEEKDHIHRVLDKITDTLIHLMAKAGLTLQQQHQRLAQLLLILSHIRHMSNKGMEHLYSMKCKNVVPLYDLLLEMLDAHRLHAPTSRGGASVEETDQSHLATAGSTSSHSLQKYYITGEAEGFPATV
Chain of Glucocorticoid receptor (Homo sapiens) (P04150 whole entry, looked up): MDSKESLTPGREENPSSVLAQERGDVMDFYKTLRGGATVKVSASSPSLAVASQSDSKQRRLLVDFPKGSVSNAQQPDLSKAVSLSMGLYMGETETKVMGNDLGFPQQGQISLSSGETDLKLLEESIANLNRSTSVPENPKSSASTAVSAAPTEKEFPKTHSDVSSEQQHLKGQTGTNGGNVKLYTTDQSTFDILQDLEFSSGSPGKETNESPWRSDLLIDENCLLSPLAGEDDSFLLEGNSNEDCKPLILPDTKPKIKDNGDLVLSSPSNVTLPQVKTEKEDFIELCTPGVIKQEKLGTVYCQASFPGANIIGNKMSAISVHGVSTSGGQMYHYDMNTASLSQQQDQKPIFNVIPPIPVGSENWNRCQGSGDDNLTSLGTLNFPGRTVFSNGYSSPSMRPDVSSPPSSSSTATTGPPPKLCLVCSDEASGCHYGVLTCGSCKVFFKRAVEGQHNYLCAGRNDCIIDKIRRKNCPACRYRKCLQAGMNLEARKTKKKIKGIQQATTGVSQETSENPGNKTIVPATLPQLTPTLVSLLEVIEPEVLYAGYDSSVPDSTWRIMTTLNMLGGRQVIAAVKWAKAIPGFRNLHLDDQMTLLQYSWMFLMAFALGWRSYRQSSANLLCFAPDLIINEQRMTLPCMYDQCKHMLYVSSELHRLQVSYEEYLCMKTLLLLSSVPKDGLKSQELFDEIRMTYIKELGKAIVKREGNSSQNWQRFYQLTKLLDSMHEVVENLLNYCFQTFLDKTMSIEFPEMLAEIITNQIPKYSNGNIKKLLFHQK
Chain of Thyroid hormone receptor beta (Homo sapiens) (P10828 whole entry, looked up): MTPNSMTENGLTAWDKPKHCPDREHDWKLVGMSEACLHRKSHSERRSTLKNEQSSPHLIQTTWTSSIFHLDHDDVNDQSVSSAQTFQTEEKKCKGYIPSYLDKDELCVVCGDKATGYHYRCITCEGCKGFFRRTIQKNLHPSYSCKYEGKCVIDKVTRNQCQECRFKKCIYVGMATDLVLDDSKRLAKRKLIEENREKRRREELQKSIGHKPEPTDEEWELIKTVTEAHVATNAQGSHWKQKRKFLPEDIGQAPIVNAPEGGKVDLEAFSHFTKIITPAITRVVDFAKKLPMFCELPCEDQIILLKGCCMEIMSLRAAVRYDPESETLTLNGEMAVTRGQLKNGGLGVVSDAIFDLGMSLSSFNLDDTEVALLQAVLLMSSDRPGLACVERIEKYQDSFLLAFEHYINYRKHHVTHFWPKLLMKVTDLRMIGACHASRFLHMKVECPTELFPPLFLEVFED
Chain of Peroxisome proliferator-activated receptor gamma (Homo sapiens) (P37231 whole entry, looked up): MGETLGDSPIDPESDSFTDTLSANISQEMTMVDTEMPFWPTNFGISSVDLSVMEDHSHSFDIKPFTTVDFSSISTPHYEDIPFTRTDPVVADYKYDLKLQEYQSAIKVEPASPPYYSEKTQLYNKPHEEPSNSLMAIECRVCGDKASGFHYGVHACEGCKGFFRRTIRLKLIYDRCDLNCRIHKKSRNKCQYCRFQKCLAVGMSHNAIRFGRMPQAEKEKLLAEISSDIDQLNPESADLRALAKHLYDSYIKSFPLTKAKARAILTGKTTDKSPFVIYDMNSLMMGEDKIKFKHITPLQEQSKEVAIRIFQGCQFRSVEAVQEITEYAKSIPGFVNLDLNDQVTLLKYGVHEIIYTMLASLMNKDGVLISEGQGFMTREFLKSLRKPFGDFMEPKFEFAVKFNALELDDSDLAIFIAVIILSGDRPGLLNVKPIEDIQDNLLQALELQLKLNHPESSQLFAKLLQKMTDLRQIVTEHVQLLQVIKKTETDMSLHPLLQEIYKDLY

`CC(C)COC(=O)c1ccccc1C(=O)OCC(C)C`: the compound was called inactive in assay [1], in assay [2], in assay [3], in [4], in assay [6] and in assay [7]. Besides, the compound was called inactive in [8], in assay [10] and in [19]. In addition, the Potency entry in assay [5], in assay [9], in assay [11], in assay [12], in assay [13] and in [16] was “inactive” in each case. Also, the Potency entry in assay [17] and in assay [20] was “inactive” each time. The activation in [14] is -1.69% (inactive); in assay [15], -1.08% (inactive). Also, the max response in assay [18] is -12.5%; in assay [21], -12.2%.
